Here are results for ten molecules from PubChem BioAssay (NCI).

This is part of a sample that, as a whole, favours compounds with a hit. Of some 79,000 tested, about 15% had one in any assay. Unmarked numbers belong to inactive results. Activity calls are given as the source filed them. Rule as the data show it: active = growth inhibition above about 70%; inactive = the rest.

Test [1] can be described thus: NCI Yeast Anticancer Drug Screen. Data for the rad50 strain (AID 155).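 Also: 0% = growth of vehicle-only cultures of the same strain.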 The following applies: S. cerevisiae rad50 strain growth inhibition, active compounds read high. In outline: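 Inhibition values express reduced yeast growth in compound-treated cultures relative to vehicle-treated controls.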
The nature of test [2]: NCI Yeast Anticancer Drug Screen. Data for the mec2-1 strain (AID 157). Particulars: S. cerevisiae mec2-1 strain, active compounds read high. An outline of the steps: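 Growth inhibition is read against vehicle-treated controls after compound exposure of the mec2-1 yeast strain, which is defective in DNA damage repair or cell cycle control.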
A short description of test [3]: NCI Yeast Anticancer Drug Screen. Data for the sgs1 mgt1 strain (AID 161).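 Also: 0% = growth of cultures given vehicle only.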 The following applies: S. cerevisiae sgs1 mgt1 strain, active compounds read high. An outline of the steps:
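Percent growth inhibition was derived by comparing compound-exposed mutant yeast with vehicle-exposed cultures. The strain carries alterations in DNA damage repair.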

A short description of test [4]: NCI Yeast Anticancer Drug Screen. Data for the cln2 rad14 strain (AID 165).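 Also: 0% = growth equal to vehicle treated cultures.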 Particulars: S. cerevisiae cln2 rad14 strain, active compounds read high. An outline of the steps: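 Growth inhibition, relative to vehicle-treated controls, is the read-out. The test organism is a yeast strain with defined genetic alterations, cln2 rad14.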
Test [5] in a line: NCI Yeast Anticancer Drug Screen. Data for the bub3 strain (AID 167). The following applies: S. cerevisiae bub3 mutant strain, active compounds read high. In outline: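 Steps: expose the mutant yeast strain to compound; grow alongside vehicle-treated cultures; measure growth; express inhibition against the vehicle cultures.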
Test [6] in a line: NCI Yeast Anticancer Drug Screen. Data for the mlh1 rad18 strain (AID 175). The following applies: S. cerevisiae mlh1 rad18 strain growth inhibition, active compounds read high. In outline: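 Cells of a genetically altered yeast strain, deficient in DNA damage repair, were treated with compound. Their growth was then compared with that of vehicle-treated cultures to give inhibition.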

Setting [7] is: at 5.0 µM (retest, dose inferred, filed as 0.5).
The mark [8] stands for this setting: at 50.0 µM (retest, dose inferred, filed as 5.0).

`CCN(CC)CCNc1ccc(C)c2sc3cccc(O)c3c(=O)c12`: the growth inhibition in test [1] (setting [7]) is 86% (active); in test [1] (setting [8]) it was 99% (active); in test [1] (at 50.0 µM), 99.2% (active); in test [2] (setting [7]), 3%; in test [2] (setting [8]), 72% (active); in test [2] (at 50.0 µM), 99.7% (active). Moreover, the growth inhibition in test [3] (setting [7]) was 15%; in test [3] (setting [8]), 96% (active); in test [3] (at 50.0 µM) it was 99.5% (active); in test [4] (setting [7]) it was 2%; in test [4] (setting [8]) it was 85% (active); in test [4] (at 50.0 µM), 55.5%. In addition, the growth inhibition in test [5] (setting [7]) is 10%; in test [5] (setting [8]) it was 96% (active); in test [5] (at 50.0 µM) it was 99.5% (active); in test [6] (setting [7]), 12%; in test [6] (setting [8]), 99% (active); in test [6] (at 50.0 µM), 99.3% (active).
Regarding `O=C(c1ccccc1)c1ccc(Cl)cc1`, the growth inhibition was -1% in test [1] (setting [7]); -16% in test [1] (setting [8]); 66.2% in test [1] (at 50.0 µM); -3% in test [2] (setting [7]); -5% in test [2] (setting [8]); 37.4% in test [2] (at 50.0 µM). Besides, the growth inhibition in test [3] (setting [7]) was 2%; in test [3] (setting [8]), 4%; in test [3] (at 50.0 µM) it was 74.2% (active); in test [4] (setting [7]), 1%; in test [4] (setting [8]), 2%; in test [4] (at 50.0 µM) it was -3%. Also, the growth inhibition in test [5] (setting [7]) is -42%; in test [5] (setting [8]) it was 0%; in test [5] (at 50.0 µM), 73.8% (active); in test [6] (setting [7]) it was 1%; in test [6] (setting [8]) it was 2%; in test [6] (at 50.0 µM), 81.5% (active).
Consider `O=C1OC2(CCCC2)OC1c1ccccc1` (stereo not given), for which the growth inhibition was 2% in test [1] (setting [7]); -7% in test [1] (setting [8]); 14.9% in test [1] (at 50.0 µM); -1% in test [2] (setting [7]); 2% in test [2] (setting [8]); -17.6% in test [2] (at 50.0 µM). The growth inhibition in test [3] (setting [7]) is -2%; in test [3] (setting [8]), -7%; in test [3] (at 50.0 µM), -9.7%; in test [4] (setting [7]), -4%; in test [4] (setting [8]) it was 0%; in test [4] (at 50.0 µM) it was 72.2% (active). Besides, the growth inhibition in test [5] (setting [7]) is -5%; in test [5] (setting [8]), -4%; in test [5] (at 50.0 µM), 13.2%; in test [6] (setting [7]), -5%; in test [6] (setting [8]), -9%; in test [6] (at 50.0 µM), -6.4%.
With `CC(=O)NNc1nc(C)c(C(=O)NNC(=O)C(=O)Nc2c(C)cccc2C(C)C)s1`, the growth inhibition in test [1] (setting [7]) is 3%; in test [1] (setting [8]) it was 85% (active); in test [1] (at 50.0 µM), 43.1%; in test [2] (setting [7]), 1%; in test [2] (setting [8]), 88% (active); in test [2] (at 50.0 µM), 33%. For the same molecule, the growth inhibition is 6% in test [3] (setting [7]); 89% (active) in test [3] (setting [8]); 47% in test [3] (at 50.0 µM); 0% in test [4] (setting [7]); 49% in test [4] (setting [8]); 9% in test [4] (at 50.0 µM). Also, the growth inhibition in test [5] (setting [7]) is 4%; in test [5] (setting [8]), 87% (active); in test [5] (at 50.0 µM) it was 37.5%.
As for `CN(C)CC/C(=N\Nc1ccc(Cl)cc1Cl)c1ccccc1`, the growth inhibition is 90% (active) in test [1] (setting [7]); 99% (active) in test [1] (setting [8]); 99.5% (active) in test [1] (at 50.0 µM); 79% (active) in test [2] (setting [7]); 100% (active) in test [2] (setting [8]); 99.5% (active) in test [2] (at 50.0 µM). Further, the growth inhibition in test [3] (setting [7]) is 97% (active); in test [3] (setting [8]) it was 100% (active); in test [3] (at 50.0 µM) it was 99.5% (active); in test [4] (setting [7]) it was 95% (active); in test [4] (setting [8]), 99% (active); in test [4] (at 50.0 µM), 99.2% (active). Further, the results for the growth inhibition in test [5] (setting [7]), in test [5] (setting [8]) and in test [5] (at 50.0 µM) were 96% (active), 100% (active) and 99.5% (active), respectively.
For the molecule `CC(CO)CCC(=O)C(C)C1C(=O)CC2CC3CC(O)CCC3(C)CC21C` (stereo not given), the growth inhibition in test [1] (setting [7]) was 3%; in test [1] (setting [8]), 41%; in test [1] (at 50.0 µM), 83.2% (active); in test [2] (setting [7]) it was -2%; in test [2] (setting [8]), 66%; in test [2] (at 50.0 µM), 81% (active). The growth inhibition in test [3] (setting [7]) was 2%; in test [3] (setting [8]), 48%; in test [3] (at 50.0 µM), 84% (active); in test [4] (setting [7]), 4%; in test [4] (setting [8]), 88% (active); in test [4] (at 50.0 µM) it was 95.1% (active). Besides, the growth inhibition in test [5] (setting [7]) is 2%; in test [5] (setting [8]), 85% (active); in test [5] (at 50.0 µM), 63.6%.
For `CC(CCCN(C)Cc1ccccc1)Nc1ccnc2cc(Cl)ccc12` (stereo not given), the growth inhibition in test [1] (setting [7]) is 88% (active); in test [1] (setting [8]), 99% (active); in test [1] (at 50.0 µM) it was 99% (active); in test [2] (setting [7]), 53%; in test [2] (setting [8]), 100% (active); in test [2] (at 50.0 µM), 98.3% (active). Further, the growth inhibition in test [3] (setting [7]) was 99% (active); in test [3] (setting [8]), 99% (active); in test [3] (at 50.0 µM) it was 99.5% (active); in test [4] (setting [7]) it was 41%; in test [4] (setting [8]) it was 99% (active); in test [4] (at 50.0 µM), 99.4% (active). Further, the growth inhibition in test [5] (setting [7]) is 86% (active); in test [5] (setting [8]), 99% (active); in test [5] (at 50.0 µM), 99.5% (active).
For `COC1C(=[N+]=[N-])C(=O)NC(=O)N1C1OC(COC(c2ccccc2)(c2ccccc2)c2ccccc2)C(O)C1O` (stereo not given), the growth inhibition was 63% in test [1] (setting [7]); 63% in test [1] (setting [8]); 69.5% in test [1] (at 50.0 µM); 10% in test [2] (setting [7]); 10% in test [2] (setting [8]); 80.7% (active) in test [2] (at 50.0 µM). The growth inhibition in test [3] (setting [7]) is 18%; in test [3] (setting [8]) it was 18%; in test [3] (at 50.0 µM) it was 66.8%; in test [4] (setting [7]) it was 14%; in test [4] (setting [8]), 14%; in test [4] (at 50.0 µM), 77.2% (active). In addition, the figures for the growth inhibition in test [5] (setting [7]), in test [5] (setting [8]) and in test [5] (at 50.0 µM) were 13%, 13% and 60.2%, respectively.
Consider `CC(=O)N1c2ccccc2Sc2ccc3ccc(C(=O)CCl)cc3c21`, for which the growth inhibition is 81% (active) in test [1] (setting [7]); 97% (active) in test [1] (setting [8]); 87.2% (active) in test [1] (at 50.0 µM); 83% (active) in test [2] (setting [7]); 98% (active) in test [2] (setting [8]); 90.5% (active) in test [2] (at 50.0 µM). Further, the growth inhibition in test [3] (setting [7]) was 92% (active); in test [3] (setting [8]), 98% (active); in test [3] (at 50.0 µM), 89.9% (active); in test [4] (setting [7]), 70% (active); in test [4] (setting [8]) it was 97% (active); in test [4] (at 50.0 µM), 88.3% (active). The growth inhibition is 93% (active) in test [5] (setting [7]); 97% (active) in test [5] (setting [8]); 89.2% (active) in test [5] (at 50.0 µM); 65% in test [6] (setting [7]); 97% (active) in test [6] (setting [8]); 87.8% (active) in test [6] (at 50.0 µM).
Take `C[n+]1c(-c2ccc(/C=N/Nc3n[nH]c(=S)n3/N=C/c3ccc(-c4cn5ccsc5[n+]4C)cc3)cc2)cn2ccsc21`: the growth inhibition in test [1] (setting [7]) is -14%; in test [1] (setting [8]) it was 97% (active); in test [1] (at 50.0 µM), 97.9% (active); in test [2] (setting [7]) it was -2%; in test [2] (setting [8]) it was 97% (active); in test [2] (at 50.0 µM), 94.2% (active). The growth inhibition in test [3] (setting [7]) was -4%; in test [3] (setting [8]), 96% (active); in test [3] (at 50.0 µM), 95.3% (active); in test [4] (setting [7]), -6%; in test [4] (setting [8]) it was 94% (active); in test [4] (at 50.0 µM), 93.8% (active). The growth inhibition in test [5] (setting [7]) is -29%; in test [5] (setting [8]) it was 98% (active); in test [5] (at 50.0 µM), 96.5% (active); in test [6] (setting [7]), -2%; in test [6] (setting [8]), 97% (active); in test [6] (at 50.0 µM) it was 93.5% (active).
